Source: PubChem BioAssay (National Center for Advancing Translational Sciences (NCATS))
Only some compounds are listed: those with a hit (about 19% of all), similar ones and a draw of the others.
HT1080NT lethal – qHTS for induction of synthetic lethality in tumor cells producing 2HG: qHTS for the HT-1080-NT fibrosarcoma cell line; HT-1080-NT fibrosarcoma viability, CellTiter-Glo ATP luminescence, 48 h; Potency, µM (doses to about 46.1 µM), without a hit: at the highest dose activity, negative = less viability, most hits filed as cytotoxic; 360,000 tested, 1.6% active; AID 686970, 2013;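 further: NT is the 2HG producing partner of a matched IDH1 knockdown line; potency means the concentration at half of the fitted maximal effect; 0% = DMSO-treated cells and -100% = media-only wells without cells; nearly all actives have a fitted effect of over 55% in size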
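Compounds were tested in concentration-response format on HT-1080-NT cells for 48 hours at 37 degrees C. Cell viability came from CellTiter-Glo luminescence; curves were classified by r2, response magnitude and activity.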
DT40 TDP1 CPT – qHTS for Inhibitors of human tyrosyl-DNA phosphodiesterase 1 (TDP1): qHTS in cells in presence of CPT; 420,000 tested, 12% active; Potency, µM (top dose mostly 46.2 µM), for the others: at the highest dose activity change, negative = growth inhibition, usual class: inhibitors; AID 686979, 2013; chicken DT40 Tdp1-/-;hTDP1 cells + 20 nM CPT, ATP luminescence, 48 h; further: potency means the concentration at half of the fitted maximal effect; nearly all actives have a fitted effect of over 55% in size
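Chicken DT40 Tdp1-/- cells stably complemented with human TDP1 were seeded at 400 cells/well in medium containing 20 nM camptothecin, exposed to pin-transferred compounds, and grown at 37 °C for at least 48 hr. Viability was read as ATP luminescence.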
TDP1 cell noCPT – qHTS for Inhibitors of human tyrosyl-DNA phosphodiesterase 1 (TDP1): qHTS in cells in absence of CPT; 420,000 tested, 15% active; Potency, µM (titrated, usually from 46.2 µM), inactives show at the top dose activity change, negative = growth inhibition, most hits filed as inhibitors; DT40 Tdp1-/- hTDP1 cells, no CPT, ATP luminescence, 48 h; further: potency means the concentration at half of the fitted maximal effect; nearly all actives have a fitted effect of over 55% in size
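Seeded 400 DT40-hTDP1 cells/well (vehicle DMSO, no 20 nM CPT); pinned compounds; ≥48 hr at 37 °C; CellTiter-Glo luminescence as viability measure.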
HT1080 IDH1KD tx – qHTS for induction of synthetic lethality in tumor cells producing 2HG: qHTS for the HT-1080-IDH1KD cell line; Potency, µM (titrated, usually from 46.1 µM), inactives show at the top dose activity, negative = toxicity, most hits filed as cytotoxic; HT-1080 IDH1 knockdown viability, ATP luminescence, 48 h; 360,000 tested, 2% active; AID 686971, 2013;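 further: potency means the concentration at half of the fitted maximal effect; 0% = DMSO wells and -100% = cell-free medium wells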
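CellTiter-Glo luminescence after 48 h compound exposure at 37 degrees C of IDH1-knockdown HT-1080 cells in 5% FBS RPMI. %Activity scaled between DMSO wells and cell-free media wells, with curves fitted and assigned curve classes.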
IL-1B inflam inh – qHTS for Inhibitors of Inflammasome Signaling: IL-1-beta AlphaLISA Primary Screen; 360,000 tested, 4.7% active; activity change, % at 57.5 µM; THP-1 LPS/ATP IL-1B secretion, AlphaLISA, 16 h; stronger effect = lower value; in the data active means activity change below about -50%; inconclusive means mostly about -30% to -49%
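THP-1 cells pretreated 1 hr with compounds (up to 57.5 uM final), then stimulated with LPS (250 ng/mL final) plus ATP (1.25 mM final); secreted IL-1B measured by AlphaLISA after 16 hr, decreased signal indicating inhibition.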
An asterisk follows results filed as active; ? = inconclusive; . = not tested or not shown; [ ] = another dose, or the depositor's remark. Unless noted, the call rests on the fitted dose curve; in most records, active means well fitted curve in the direction sought with a large enough effect; inconclusive means small, poorly fitted or top-dose-only effect, or another doubt; inactive means no such curve, though single readings can be large; an effect the other way counts as inactive or inconclusive. Unless noted, on the % scale 0 is the no-effect control and ±100 the full control effect.

SMILES	HT1080NT lethal	DT40 TDP1 CPT	TDP1 cell noCPT	HT1080 IDH1KD tx	IL-1B inflam inh
COC(=O)[C@@]1(Cc2ccc(F)cc2)[C@H]2c3cc(C(=O)N(C)C)n(Cc4cc(C)n(C)n4)c3C[C@H]2CN1C(=O)c1ccccc1	-17.6%	?	?	-8.0%	-11.8
O=C(Cn1cncn1)N/N=C/c1cccnc1	1.5%	12.8%	7.2%	4.9%	21.0
CCOc1ccc(CCNC(=O)c2cccc(S(=O)(=O)N3CCN(C(C)=O)CC3)c2)cc1OCC	2.8%	-20.1%	-9.6%	1.9%	-4.4
CC(=O)Nc1cccc(C(=O)/C=C/c2cccs2)c1	1.9%	?	20.6µM*	-0.6%	-104.8*
C[C@H](CO)N1C[C@H](C)[C@@H](CN(C)Cc2ccccc2)Oc2ccc(NC(=O)CCCCCC(=O)Nc3ccccc3N)cc2C1=O	-9.4%	?	?	-1.8%	37.7
COC(=O)c1ccc(C(=O)OC)c(NC(=O)CSc2cccc[n+]2[O-])c1	?	0.92µM*	0.731µM*	-3.7%	90.1
COc1cc2c(cc1OC)CN(c1ccc([N+](=O)[O-])cc1Cl)CC2	?	23.1µM*	11.6µM*	-23.1%	-87.8*
CCOC(=O)c1cnc2c(OC)cccc2c1N1CCN(c2ccc(OC)cc2)CC1	-0.7%	?	16.4µM*	2.1%	-19.4
CCCCCCn1c2c(c(=N)c3c1CCC3)CCC2	1.58µM*	0.411µM*	0.259µM*	1.58µM*	?
Cc1c(C(=O)O)sc(S(=O)(=O)N2CCN(C(=O)Cc3ccccc3Cl)CC2)c1C(=O)O	9.8%	9.5%	-22.4%	9.0%	4.0
CC1CCC2(CC1)NC(=O)N(CC(=O)Nc1cccc(S(=O)(=O)N3CCCCC3)c1)C2=O (centres undefined)	-13.1%	?	23.1µM*	-22.3%	-4.3
CCCCn1c(NCc2ccc3c(c2)OCO3)nc2ccccc21	-27.0%	?	25.9µM*	-28.8%	-51.1*
Cc1ccc(OCC(=O)Nc2ccc3nc(SCC(=O)N4CCOCC4)sc3c2)cc1	.	?	20.6µM*	.	.
CC1(C(=O)Nc2cccc3ncccc23)CCN1C(=O)Cc1ccc(-c2ccccc2)cc1 (centres undefined)	?	23.1µM*	16.4µM*	?	-10.0
CC(=O)NS(=O)(=O)c1ccc(N=c2ssc3c2-c2ccc(C)cc2NC3(C)C)cc1	-6.4%	-27.5%	?	-19.4%	9.8
Cc1ccc(NC(=O)C(C)c2ccc(-c3ccccc3)c(F)c2)cc1 (centres undefined)	16.4µM*	?	7.31µM*	13µM*	-9.1
COc1cccc(-c2nc(-c3ccccc3)nc(N3CCN(C)CC3)c2C#N)c1	?	?	?	?	-61.3*
Cc1ccc(-c2nn(-c3ccccc3)c3[nH]c(=O)c(CNCc4ccccc4)cc23)cc1	?	?	?	?	-57.7*
CC(C)(C)CNC(=O)C1(C)CCN1C(=O)Cc1ccc(-c2ccccc2)cc1 (centres undefined)	-21.5%	23.1µM*	18.4µM*	?	2.6
O=C(Nc1nc2n(n1)C(c1ccccc1)C=C(c1ccccc1)N2)c1ccccc1 (centres undefined)	.	16.4µM*	18.4µM*	.	.
CCS(=O)(=O)c1ccc2oc(SCC(=O)NCc3ccccc3)nc2c1	5.8%	7.2%	-10.2%	16.2%	18.8
OC1(c2cccnc2)CCN(Cc2ccc3c(c2)CN(Cc2ccc(F)c(F)c2)CCO3)CC1	.	-5.8%[9.04 µM]	11.6µM*	.	.
CC1=C(C(=O)OCc2ccccc2)C(c2cccc([N+](=O)[O-])c2)NC(=O)N1C (centres undefined)	-5.7%	-9.3%	-2.0%	-1.9%	9.7
CC(=O)c1ccc(N2CCN(C(=O)c3ccc(Cn4c(=O)[nH]c5ccccc5c4=O)cc3)CC2)cc1	.	10.3µM*	16.4µM*	.	.
O=S(=O)(c1ccccc1)c1nc(-c2ccco2)oc1SCc1ccc(F)cc1	.	-16.7%	?	.	.
COCCNCC1C(Oc2ccc(Cl)cc2)C(=O)N1c1ccccc1C (centres undefined)	-0.1%	?	?	-2.4%	-17.0
CC(C)Cc1ccc(CN2CCCC(NC(=O)c3cnc4ccccn4c3=O)C2)cc1 (centres undefined)	-10.6%	23.1µM*	23.1µM*	-6.8%	20.1
O=C(c1ccncc1)N1CCC[C@@]2(CCN(Cc3ccccc3)C2)C1	.	8.8%	-7.9%	.	.
O=c1cc(-c2ccccc2)nc(N2CCN(Cc3ccccc3)CC2)[nH]1	-2.6%	18.4µM*	20.6µM*	-1.0%	-4.6
NC(=O)c1cccc(-c2ccnc3c2CC(C(=O)NCC2CC2)O3)c1 (centres undefined)	3.1%	1.4%	1.6%	26.6%	14.3
